Assay results from PubChem BioAssay (NCATS).
Unmarked numbers belong to inactive results. Results filed as inconclusive are left out. Active and inactive are the calls of the source. Calls follow the shape of the dose curve; as a rule, active = well fitted inhibition curve with a large enough effect; inconclusive = small, poorly fitted or top-dose-only effect; inactive = flat fitted curve, though single readings scatter.

Each compound was assayed against DNA dC->dU-editing enzyme APOBEC-3G (Homo sapiens) (UniProt Q9HC16) (assay: qHTS for inhibitors of Vif-A3G interactions: Validation (AID 588379; also: 0% is about no effect)). Conditions: Vif-A3G protein interaction assay; series mostly up to 46.1 µM; activity change, negative = inhibition: at the top concentration.
In short: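 HeLa cells stably expressing Vif and A3G-eYFP, 700 cells/well, incubated overnight at 37 deg C, then exposed to compound overnight at 37 deg C. Inhibition of Vif-mediated degradation read as increased yellow fluorescence (Ex 488/Em 500-530) by laser-scanning cytometry.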

DNA dC->dU-editing enzyme APOBEC-3G (Homo sapiens), sequence (Q9HC16 whole entry, looked up): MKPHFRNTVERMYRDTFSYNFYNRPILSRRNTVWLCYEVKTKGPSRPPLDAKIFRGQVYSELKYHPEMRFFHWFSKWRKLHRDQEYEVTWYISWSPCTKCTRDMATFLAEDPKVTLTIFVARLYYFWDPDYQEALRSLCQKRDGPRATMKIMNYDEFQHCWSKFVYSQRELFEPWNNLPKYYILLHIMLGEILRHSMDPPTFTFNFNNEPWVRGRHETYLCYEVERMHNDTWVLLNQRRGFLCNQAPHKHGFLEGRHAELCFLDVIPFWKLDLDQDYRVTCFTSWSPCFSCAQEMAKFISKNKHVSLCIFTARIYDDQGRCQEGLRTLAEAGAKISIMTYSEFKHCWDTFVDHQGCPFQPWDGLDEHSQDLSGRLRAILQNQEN

Q: With `CCN(CC)CCO[C@H]1CC[C@@]2(C)C(=CC[C@@H]3[C@H]2CC[C@]2(C)C(=O)CC[C@H]32)C1` as the compound, how does the “activity change, negative = inhibition” value read?
A: 0.0432%

The compounds below were run on Zika virus NS2B-NS3 protease (assay: Primary screen GU AMC qHTS for Zika virus inhibitors (AID 1347154; also: nearly all actives have a fitted effect of over 70% in size; also: potency is read from the fitted curve at half-maximal effect;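 as to activity change, negative = inhibition: 0% = no-inhibitor control and -100% = no-enzyme control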)). Conditions: Zika NS2B-NS3 unlinked protease, AMC fluorogenic substrate; series mostly up to 54.1 µM; activity change, negative = inhibition: at the top concentration.
In short: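 Unlinked Zika NS2B hydrophilic domain/NS3 protease domain noncovalent complex (25 nM final) in 10 mM Tris-HCl pH 8.0, 0.01% Tween 20, with AMC peptide substrate. Fluorescence (ex 340, em 450 nm) change over 15 min, room temperature; percent inhibition fitted to 4-parameter Hill equation.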

Q: How did the Potency turn out when `CC(C)[C@@]1(NC(=O)[C@@H]2C[C@H]3c4cccc5[nH]cc(c45)C[C@@H]3N(C)C2)O[C@@]2(O)[C@H]3CCCN3C(=O)[C@H](Cc3ccccc3)N2C1=O` was run?
A: inactive

Q: With `COc1ccc2c(c1)[nH]c1c(C)nccc12` as the compound, how does the Potency read?
A: 3.36 µM (active)

Q: With `CCC(Sc1ccccc1)C(=O)OC1CC2CCC(C1)N2C` (stereo unspecified) as the compound, how does the “activity change, negative = inhibition” value read?
A: -8.55%

Q: For `Cn1c2c(c3ccccc31)CCNCC2`, which “activity change, negative = inhibition” value is on record?
A: -0.512%

Q: `CN(CCc1ccc(Cl)c(Cl)c1)[C@@H]1CCCC[C@@H]1N1CCCC1` was tested. Which “activity change, negative = inhibition” value did it give?
A: -0.103%

Q: How did the “activity change, negative = inhibition” value turn out when `OC12C3C4CC5C6C4C1C6C(C53)N2CCc1cccc(F)c1` (stereo unspecified) was run?
A: 8.11%

Q: Which “activity change, negative = inhibition” value does the source give for `Cl.Cl.Cl.Cl.Cl.Cl.N.N.N.N.NNNNN.NNNNN.O.O.[Ru].[Ru].[Ru]` here?
A: 17%

Q: For `Cc1ccc2c(c1)Cc1c(C(=O)NN3CCCCC3)nn(-c3ccc(Cl)cc3Cl)c1-2`, which “activity change, negative = inhibition” value is on record?
A: -0.896%

Q: With `CC(C)(O)C1O[C@H]2CC[C@@]3(C)[C@@](O)(CC[C@H]4Cc5c([nH]c6ccccc56)[C@@]43C)C2=CC1=O` (stereo partly specified) as the compound, how does the Potency read?
A: inactive

Q: `C[C@@H](C(=O)OC1C[C@H]2CC[C@@H](C1)N2C)c1ccc(Br)cc1` (stereo partly specified) was tested. Which “activity change, negative = inhibition” value did it give?
A: -3.82%

Q: Which “activity change, negative = inhibition” value does the source give for `C[C@]12CCC3C(CC[C@H]4C[C@H](O)CC[C@]34C)[C@@H]1CC[C@@H]2C(=O)CO` (stereo partly specified) here?
A: -0.808%

Q: With `CC(C(=O)OC1CC2CCC(C1)N2C)c1ccc(Br)cc1` (stereo unspecified) as the compound, how does the “activity change, negative = inhibition” value read?
A: -3.89%

Q: For `O=C1CC2OCC=C3CN4CCC56c7ccccc7N1C5C2C3CC46` (stereo unspecified), which “activity change, negative = inhibition” value is on record?
A: -2.31%

Q: For `COc1ccc2c(CCN)c[nH]c2c1`, which “activity change, negative = inhibition” value is on record?
A: 16.1%

Q: Which “activity change, negative = inhibition” value does the source give for `CN1C(=O)COc2c(C(=O)N[C@@H]3CN4CCC3CC4)cc(Cl)cc21` here?
A: 2.71%

Q: How did the “activity change, negative = inhibition” value turn out when `C=C(C)C1CCC(C)=CC1c1c(OC)cc(C)cc1OC` (stereo unspecified) was run?
A: 9.84%

Q: `c1ccc2sc(C3(N4CCCC4)CCCCC3)cc2c1` was tested. Which “activity change, negative = inhibition” value did it give?
A: 7.04%

Q: How did the Potency turn out when `NC(N)=NCCCCCCCCCCN=C(N)N` was run?
A: inactive

Q: For `C[C@H]1C[C@H](C)C(=O)[C@@H]([C@H](O)CC2CC(=O)NC(=O)C2)C1`, which “activity change, negative = inhibition” value is on record?
A: -13%

Q: For `CC(C)=CCCN1CCC(NC(=O)C(O)(c2ccccc2)C2CCCC2)CC1` (stereo unspecified), which “activity change, negative = inhibition” value is on record?
A: 10.6%

Q: For `NC(=O)[C@H](Cc1ccccc1)NC(=O)[C@H](Cc1c[nH]c2ccccc12)NC(=O)[C@@H]1CCCN1C(=O)[C@@H](N)Cc1ccc(O)cc1`, which activity change, negative = inhibition is on record?
A: 11.2% [at 6.83 µM]

Q: How did the “activity change, negative = inhibition” value turn out when `Cc1ccc2c(c1)C1(CCN(CCc3nc(-c4ccccc4)oc3C)CC1)OC(=O)N2` was run?
A: 9%

Q: With `CN1C2CCC1CC(OC(c1ccc(F)cc1)c1ccc(F)cc1)C2` (stereo unspecified) as the compound, how does the “activity change, negative = inhibition” value read?
A: 3.71%

Q: Which activity change, negative = inhibition does the source give for `C[C@H](NC(=O)[C@@H](N)Cc1ccc(O)cc1)C(=O)NCC(=O)N(C)[C@@H](Cc1ccccc1)C(=O)N[C@H](CO)CCS(C)=O` (stereo partly specified) here?
A: 4.8% [at 6.83 µM]

Q: For `Nc1ncnc2c1ncn2[C@@H]1O[C@H](COP(=O)(O)CP(=O)(O)O)[C@@H](O)[C@H]1O`, which “activity change, negative = inhibition” value is on record?
A: 1.57%

Q: Which “activity change, negative = inhibition” value does the source give for `CC(=O)C1=C(O)[C@@H]2[C@@H]3c4c[nH]c5cccc(c45)C[C@@H]3C(C)(C)N2C1=O` here?
A: -0.11%

Q: How did the “activity change, negative = inhibition” value turn out when `CN1CC[C@@H]2CN3CCc4cccc(c43)[C@@H]2C1` was run?
A: -13.2%

Q: How did the Potency turn out when `COc1ccc2[nH]cc(C3=CCNCC3)c2c1` was run?
A: inactive

Q: With `CCCCCOc1c(OC)ccc2cc(C(=O)NCc3ccc4c(c3)OCO4)c(=O)[nH]c12` as the compound, how does the “activity change, negative = inhibition” value read?
A: -1.6%

Q: `CC1CCC2C(C)C(=O)OC3O[C@]4(C)CCC1[C@@]32OO4` (stereo partly specified) was tested. Which “activity change, negative = inhibition” value did it give?
A: 16.2%

Q: `Oc1ccc2c3c1O[C@H]1c4oc5ccccc5c4C[C@@]4(O)C(C2)N(CC2CC2)CC[C@]314` was tested. Which “activity change, negative = inhibition” value did it give?
A: -4.22%

Q: For `Oc1ccc2c3c1O[C@H]1c4c(c5ccccc5n4Cc4ccccc4)C[C@@]4(O)C(C2)N(CC2CC2)CC[C@]314`, which “activity change, negative = inhibition” value is on record?
A: 6.93%

Q: For `C=CCN1CCC2(C)c3cc(O)ccc3CC1C2C` (stereo unspecified), which “activity change, negative = inhibition” value is on record?
A: 3.81%

Q: With `CC(C)C[C@H](NC(=O)[C@H](Cc1ccccc1)NC(=O)CNC(=O)[C@H](CO)NC(=O)[C@@H](N)Cc1ccc(O)cc1)C(=O)N[C@H](C(=O)O)[C@H](C)O` as the compound, how does the activity change, negative = inhibition read?
A: 10.8% [at 6.83 µM]

Q: Which “activity change, negative = inhibition” value does the source give for `Oc1ccc2c3c1O[C@H]1c4[nH]c5ccccc5c4C[C@]4(O)[C@H](C2)N(CC2CC2)CC[C@@]314` here?
A: 10.3%

Q: With `CC(C)C[C@H](NC(=O)[C@H](Cc1ccccc1)NC(=O)CNC(=O)[C@H](C)NC(=O)[C@@H](N)Cc1ccc(O)cc1)C(=O)O` as the compound, how does the activity change, negative = inhibition read?
A: 14.3% [at 6.83 µM]

Q: Which “activity change, negative = inhibition” value does the source give for `CN1CC[C@@]2(c3cccc(O)c3)Cc3nc4ccccc4cc3C[C@H]2C1` here?
A: 17.7%

Q: How did the “activity change, negative = inhibition” value turn out when `CCCC[C@@H](C)[C@@H](OC(=O)C[C@@H](CC(=O)O)C(=O)O)[C@H](C[C@@H](C)C[C@H](O)CCCC[C@@H](O)C[C@H](O)[C@H](C)N)OC(=O)C[C@H](CC(=O)O)C(=O)O` was run?
A: -3.71% [at 25.8 µM]

Q: For `CC(=O)C1CCC2C3CCC4CC(C)(O)CCC4(C)C3CCC12C` (stereo unspecified), which “activity change, negative = inhibition” value is on record?
A: 10.2%

Q: Which “activity change, negative = inhibition” value does the source give for `CCN(CC)CCO[C@H]1CC[C@@]2(C)C(=CC[C@@H]3[C@H]2CC[C@]2(C)C(=O)CC[C@H]32)C1` here?
A: -3.16%
